Fewer than 10 of roughly 6,700 compounds were called active.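 Rule for the calls: active = mean percent activation across replicates above the confirmation screen cutoff of 4.91%; inactive = the rest.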 The list is a sample of the results.
molecular target: G-protein coupled receptor 151 (Homo sapiens) (UniProt Q8TDV0); assay: GPR151 activators, triplicate retest, confirmation, cell-based, PathHunter beta-arrestin, luminescence (AID 1508609); conditions: GPR151 PathHunter beta-arrestin cells, 90 min, at 11.2 µM, stronger effect = higher value, % of EA-reagent control over plate median
Sequence (Q8TDV0 whole entry, looked up): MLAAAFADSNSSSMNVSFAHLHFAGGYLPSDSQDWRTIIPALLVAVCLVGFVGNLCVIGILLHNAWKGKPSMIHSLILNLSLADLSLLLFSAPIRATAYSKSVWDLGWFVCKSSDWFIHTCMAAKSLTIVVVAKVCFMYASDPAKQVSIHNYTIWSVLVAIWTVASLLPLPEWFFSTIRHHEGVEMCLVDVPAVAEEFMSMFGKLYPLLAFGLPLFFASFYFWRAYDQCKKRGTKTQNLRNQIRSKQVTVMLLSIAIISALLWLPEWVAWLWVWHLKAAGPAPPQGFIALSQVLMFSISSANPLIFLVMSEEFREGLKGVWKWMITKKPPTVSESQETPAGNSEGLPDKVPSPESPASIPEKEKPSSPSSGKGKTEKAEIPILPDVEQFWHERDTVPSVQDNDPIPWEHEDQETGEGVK

activation, inactive:
COC(=O)c1c(NC(=O)Nc2ccc(Cl)c(Cl)c2)sc2c1CCCC2 0.7%, O=C1NCCN(Cc2ccc(-c3ccccc3)cc2)C1CC(=O)N1CCCCC1 (stereo not drawn) 0.39%, Cc1ccc(C)c(CN2CCC(n3nccc3NC(=O)C(C)(C)C)CC2)c1 0.69%, CCn1c(COc2ccccc2)nnc1Sc1ccc([N+](=O)[O-])cc1C=O 0.71%, Cc1cc(N2CCOCC2)ccc1C=C1C(=O)c2ccccc2C1=O -0.77%, COC(=O)c1c(-c2ccccc2)csc1NC(=O)c1ccc(OC)c([N+](=O)[O-])c1 0.78%, Cc1ccc(C(=O)Oc2ccccc2/C=N/N=C2\NC(=O)C(CC(=O)O)S2)cc1 (stereo not drawn) -0.38%, Cc1ccc(S(=O)(=O)Cn2nnnc2CN2CCN(c3ccccc3F)CC2)cc1 1.76%, CCN(CC)c1nc(Nc2ccccc2)nc(Nc2ccccc2)n1 -0.22%, C=CCn1c2ccccc2c2nnc(SCc3[nH]c(=O)[nH]c3C(=O)CCCCC(=O)OCC)nc21 1.2%, COC(=O)c1cc(NC(=O)COc2ccc([N+](=O)[O-])cc2)cc(C(=O)OC)c1 0.64%, CC(C)COC(=O)c1ccc(NC(=O)C2C3C=CC(C3)C2C(=O)O)cc1 (stereo not drawn) 1.05%, O=C(N/N=C\C=C\c1ccccc1)c1ccccn1 -0.98%, COc1ccc(NC(=S)N2CCN(S(=O)(=O)c3ccc(F)cc3)CC2)c(OC)c1 -0.28%, Cc1cccn2c(=O)c3cc(C(=O)NC4CCCCC4)c(=N)n(C4CCCCC4)c3nc12 -0.69%, OCCC1CN(Cc2ccc3cc(F)ccc3n2)CCN1C1CCCC1 (stereo not drawn) 1.64%, O=C(Cn1c(=O)n(Cc2ccccc2)c(=O)c2ccccc21)c1ccccc1 1.26%, CCOc1c(Cl)cc(CNCc2ccccc2)cc1OC -0.5%, COC(=O)c1oc2ccc(Br)cc2c1NC(C)=O 0.35%, O=C(c1ccc(CNS(=O)(=O)c2ccc(Cl)cc2)cc1)N1CCCC1 1.92%, C=CCc1cccc(/C=N/NC(=O)CCC(=O)Nc2ccc(Br)cc2)c1O -0.44%, O=C(CN1CCOCC1)Nc1c(Cl)cc(Cl)cc1Cl 0.82%, CCOC(=O)c1ccc(NC(=O)c2ncn(-c3ccccc3)n2)cc1 0.02%, Cn1ncc2c(NNC(=O)Cc3cccc4ccccc34)ncnc21 0.44%, CCCCc1ccc(NC(=O)CN2C(=O)C(C)SC(C)C2=O)cc1 (stereo not drawn) 0.42%, COc1ccc(CCNc2cc(C)nc(Nc3cccc(N(C)C)c3)n2)cc1 0.06%, O=C(Nc1ccc(NC(=O)c2cccc3c(Br)cccc23)cc1)c1ccco1 1.13%, COC(=O)[C@@H]1CC(O)CN1C(=O)C12CC3CC(CC(C3)C1)C2 (stereo partly drawn) 0.35%, CC1=C(C(=O)Nc2cccc(F)c2)C(c2ccccn2)C2=C(CCCC2=O)N1 (stereo not drawn) 0.25%, NC(=S)N/N=C/c1ccc([N+](=O)[O-])cc1 -0.11%, CC(C)C(=O)NC(=S)Nc1ccccc1F 0.14%, COc1ccc(C2(NC(=O)CCn3cnc4sc(C)c(C)c4c3=O)CCCCC2)cc1 0.69%, CCC1=C(C)c2cc3nc(C(=O)OCc4ccccc4)c(C)c-3c(C)n2C1C (stereo not drawn) -0.16%, CCN(CC)C(=O)C1CCCN(c2cc(N)nc(N)n2)C1 (stereo not drawn) -0.11%, CCC1C(=O)NCCN1Cc1ccc2c(c1)CN(Cc1c[nH]c3ccccc13)CCO2 (stereo not drawn) 1.68%, CN1C(=O)c2ccc(N3C(=O)c4cccc([N+](=O)[O-])c4C3=O)cc2C1=O -0.57%, Cc1ccc[n+](-c2ncnc(N)c2[N+](=O)[O-])c1 -0.67%, COc1cccc(-c2ocnc2C(=O)Nc2ccc3nc(-c4cccnc4)oc3c2)c1 0.94%, O=C(c1cc([N+](=O)[O-])ccc1NC1CCCCC1)N1CCOCC1 -1.3%, C=CCN1C(=O)CC(C(=O)OC)C12CCN(C1CCN(C(=O)OCC)CC1)CC2 (stereo not drawn) -0.6%, Cc1cccc(-n2nc3c(c2NC(=O)CCC2CCCCC2)CS(=O)(=O)C3)c1C 0.42%, COc1ccc(C2C(C#N)=C(N)Oc3c2c(C)nn3-c2ccccc2)cc1 (stereo not drawn) 0.69%, CC(=O)c1ccc(NC(=O)c2ccc(CN(c3ccc(C)c(C)c3)S(C)(=O)=O)cc2)cc1 -0.1%, CC1CCCC(NCc2c(C(=O)O)n(Cc3ccc(Cl)cc3)c3ccccc23)C1C (stereo not drawn) 0.3%, Cc1cccc(C)c1-n1c(=S)sc2c(=O)n(-c3cccc(Cl)c3)c(SCC#N)nc21 2.02%, CCCCc1ccc(N=Cc2nc(-c3cccc4ccccc34)oc2O)cc1 -1.01%, Cc1ccc(N2C(=O)CC(N3CCN(Cc4ccc(Cl)cc4)CC3)C2=O)cc1Cl (stereo not drawn) 0.04%, Oc1ccc(Cn2cc[nH]c2=S)cc1 -0.7%, CC(C)NC(=O)/C=C/c1ccccc1Cl -0.37%, COc1ccc(C(=O)CSc2nc3sc4c(c3c(=O)n2-c2ccc(Cl)cn2)CCCC4)c(F)c1 -0.67%, NC(=O)C1CCN(C(=O)c2ccc(-c3ccccc3)cc2)CC1 -1.12%, COCCNC(=S)N1CCN(c2ccccc2OC)CC1 0.65%, Cc1ccc(-c2nnc(N3CCOCC3)c3ccccc23)cc1S(=O)(=O)N1CCN(C)CC1 -0.46%, CC(C)n1c(=O)[nH]c2c(C(N)=O)nc(-c3ccc(-c4ccccc4)cc3)nc21 -0.04%, COc1ccc(OC)c(/C=N/n2nnnc2N)c1 -0.17%, O=C(NCc1ccsc1)c1ccc(-n2cccc2)cc1 0.53%, C=CCc1ccccc1OCCN1CCNCC1 -0.14%, Cc1ccc(S(=O)(=O)NCC(c2cccnc2)N2CCN(c3ccc(F)cc3)CC2)cc1 (stereo not drawn) -0.45%

From PubChem BioAssay AID1508609 (The Scripps Research Institute Molecular Screening Center, 2020)
